Sfp inh = qHTS Assay for Inhibitors of Bacillus subtilis Sfp phosphopantetheinyl transferase (PPTase). 4'-phosphopantetheinyl transferase ffp (Bacillus subtilis), Q9F4F7. Biochemical Sfp PPTase activity, qHTS. Potency, µM, inactives show largest response in the series, negative = inhibition, usual class: inhibitors. hit rate 3.5% among 310,000;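 note: the enzyme is Sfp with the accession as filed and its product quenches rhodamine fluorescence; potency is the fitted concentration of half-maximal effect; 0% = enzyme reaction without inhibitor and -100% = no enzyme wells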
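Buffer: 50 mM Hepes-Na pH 7.6, 10 mM MgCl2, 0.01% Nonidet P-40, 0.01% BSA. Enzyme 15 nM, pre-exposed to compound 15 min; substrates then added and fluorescence change tracked over 30 min.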
VDR inhibitor = Inhibitors of the vitamin D receptor (VDR): qHTS | Vitamin D3 receptor (Homo sapiens), P11473 | VDR-SRC2-3 peptide fluorescence polarization, 2 h | Potency, µM, without a hit: max response, negative = inhibition, usual class: inhibitors | hit rate 0.93% among 400,000; note: potency is the fitted concentration of half-maximal effect
Target sequence (P11473 whole entry, looked up): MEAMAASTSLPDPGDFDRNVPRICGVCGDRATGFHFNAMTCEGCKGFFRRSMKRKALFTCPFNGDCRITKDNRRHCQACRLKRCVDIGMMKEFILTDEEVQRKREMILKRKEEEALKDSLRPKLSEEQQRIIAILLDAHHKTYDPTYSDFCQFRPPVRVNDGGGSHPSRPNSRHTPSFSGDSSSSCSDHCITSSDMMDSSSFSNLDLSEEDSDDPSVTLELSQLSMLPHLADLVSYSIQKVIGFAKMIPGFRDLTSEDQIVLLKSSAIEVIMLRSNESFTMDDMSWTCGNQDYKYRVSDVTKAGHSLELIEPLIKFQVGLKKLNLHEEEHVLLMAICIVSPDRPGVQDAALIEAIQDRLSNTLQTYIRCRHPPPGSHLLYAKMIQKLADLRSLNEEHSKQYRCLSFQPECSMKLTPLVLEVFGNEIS
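The screen uses fluorescence polarization to detect compounds that interfere with recruitment of the SRC2-3 coactivator peptide to VDR; plates are read after 2 h at room temperature.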
CCT chaperon mod = High-Throughput Screening for Modulators of Cytosolic Chaperonin Activity | purified chaperonin ATPase assay, HTRF ADP detection, 30 min | hit rate 0.3% among 360,000 | activity change, % (test concentration not listed), hits read low; in the data active = activity change below about -30%
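ATPase activity: ADP formed was measured by HTRF Transcreener (665/615 nm ratio) after 30 min at 37 deg C with 10 uM ATP. Compounds screened at one 76 uM concentration against 40 or 20 nM TRiC in Tris pH 7.4/KCl/MgCl2/DTT buffer.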
PLK1 PBD block = qHTS for Inhibitors of PLK1-PDB (polo-like kinase 1 - polo-box domain): Primary Screen. Potency, µM, for the others: max response, negative = inhibition, hits mostly inhibitors. Plk1 PBD binding of FITC phosphopeptide, fluorescence polarization. AID 720504, 2013. hit rate 2.8% among 360,000; note: potency is the fitted concentration of half-maximal effect; series mostly up to about 57 µM; nearly all actives have a fitted effect of over 65% in size
MmCpn inh = Inhibitors of TCP-1 ring complex (TRiC) of Methanococcus maripaludis (MmCpn): qHTS. Chaperonin Mm-Cpn (Methanococcus maripaludis). purified Mm-Cpn ATPase, ADP Transcreener TR-FRET. Potency, µM (top dose mostly 76.9 µM), for the others: top-dose activity, negative = inhibition, actives largely listed as inhibitors. hit rate 0.031% among 330,000; note: potency is the fitted concentration of half-maximal effect; nearly all actives have a fitted effect of over 80% in size
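ATPase read-out: TR-FRET ADP immunoassay (anti-ADP Eu cryptate vs ADP-d2), ex 320 nm, em 590/665 nm; signal drops as ADP forms. Enzyme 25 nM, ATP 10 uM, 30 min at 37°C after 10 min compound preincubation.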
G9a block = qHTS Assay for Inhibitors of Histone Lysine Methyltransferase G9a; G9a H3K9 monomethylation, AlphaScreen, 2 h; Histone-lysine N-methyltransferase EHMT2 (Homo sapiens), Q96KQ7; Potency, µM (top dose mostly 102 µM), for inactives: at the highest dose activity, negative = inhibition, usual class: inhibitors; AID 504332, 2011; hit rate 8.8% among 350,000; note: potency is the fitted concentration of half-maximal effect; nearly all actives have a fitted effect of over 75% in size
Target sequence (Q96KQ7 913-1193 limits assumed): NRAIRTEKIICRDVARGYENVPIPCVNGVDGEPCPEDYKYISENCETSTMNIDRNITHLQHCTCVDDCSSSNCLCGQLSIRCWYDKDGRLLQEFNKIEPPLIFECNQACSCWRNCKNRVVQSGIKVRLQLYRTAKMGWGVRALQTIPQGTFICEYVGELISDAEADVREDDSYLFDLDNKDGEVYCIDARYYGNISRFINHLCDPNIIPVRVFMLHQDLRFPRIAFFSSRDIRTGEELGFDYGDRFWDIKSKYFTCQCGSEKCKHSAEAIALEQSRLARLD
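Quantitative HTS format: methyltransferase activity on a biotin-tagged H3K9 peptide is measured by AlphaScreen, using a rabbit anti-monomethyl-H3K9 antibody with streptavidin donor and anti-IgG acceptor beads. Final levels are 20 nM enzyme, 500 nM peptide, 20 uM SAM; 2 h RT.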
Starred values were filed as active, the others as inactive; u = inconclusive; x = no result shown; [ ] = dose if it differs, or a comment. This is a sample that favours compounds with a hit; in the whole collection about 10% have one here. Unless noted, calls come from the whole dose curve; as a rule, active = well fitted curve in the direction sought with a large enough effect; inconclusive = small, poorly fitted or top-dose-only effect, or another doubt; inactive = no such curve, though single readings can be large; an effect the other way counts as inactive or inconclusive. Unless noted, % is set by controls: 0 for no effect and ±100 for the full control effect.

SMILES | Sfp inh | VDR inhibitor | CCT chaperon mod | PLK1 PBD block | MmCpn inh | G9a block
Cc1nc2c(nnn2Cc2ccccc2Cl)c(=O)[nH]1 | 11% | -6% | 1 | 3% | -4% | 0%[0.501 µM]
CCCCCCCCCCCCC[N+](C)(C)Cc1ccccc1 | -88% | 75% | x | x | x | -34%[2.33 µM]
COc1ccccc1CNCc1cc(OC)c(OC)c(OC)c1 | -10% | 14% | 0 | -4% | 0% | 7.9µM*
CCCS(=O)(=O)c1c(S(=O)(=O)CCC)c2cc(CC)ccn2c1C(=O)c1ccc(Cl)cc1 | x | -15% | x | x | x | -27%[59 µM]
COc1ccc(C(=O)CCC(=O)Nc2cc(C)ccc2C)cc1 | x | 8% | x | x | x | -24%[59 µM]
Cc1ccc(NC(=O)Cn2c(=O)oc3cc(S(=O)(=O)N4CCCCCC4)ccc32)cc1Cl | x | 1% | x | x | x | -3%[59 µM]
CN(C)CCCN(C(=O)c1ccc(S(=O)(=O)N(C)C)cc1)c1nc2cc3c(cc2s1)OCO3 | -1% | 4% | -3 | -15% | -2% | 50µM*
Cc1ccc2sc(N(CCCN(C)C)C(=O)c3ccc(S(=O)(=O)N4CCOCC4)cc3)nc2c1C | x | 0% | 0 | 4% | 1% | 50µM*
O=C(CSc1nc2[nH]c(=O)cc(O)c2s1)Nc1nncs1 | x | -15% | 1 | 30µM* | x | x
CC(C)CC(=O)Nc1ccc2nc(SCC(=O)N3CCc4ccccc43)sc2c1 | x | 8% | x | x | x | 1%[59 µM]
CCN1CCN(Cc2ccc(NC(=O)c3cc(NC(=O)c4cnn(-c5ccccc5)c4N)cc(OC)c3)cc2C(F)(F)F)CC1 | -16% | -14% | -8 | -15% | -1% | u
O=C1S/C(=C/c2ccc(N3CCOCC3)o2)C(=O)N1Cc1ccc(F)cc1 | 3.5µM* | u | -3 | 36% | -1% | 7.9µM*
O=C(N/N=C/c1ccncc1)c1cccc(N/N=C/c2ccncc2)c1 | 14% | 21% | 0 | -23% | -6% | u
CC(C)NC(=O)c1nn(C)c2c1CS(=O)(=O)c1ccccc1-2 | x | 16% | x | x | x | 9%[59 µM]
CCOc1cc(/C=C2\COc3ccccc3C2=O)ccc1OCC(=O)N(C)C | -21% | 50µM* | 2 | -10% | -5% | -19%
CCOCCCNC(=S)Nc1ccc(S(N)(=O)=O)cc1 | 0% | 5% | 2 | 4% | -2% | 28µM*
N#CC(=C(\N)Sc1ccccc1N)/C(C#N)=C(/N)Sc1ccccc1N | x | x | x | x | x | 32µM*
Cc1cccc(NC(=O)CSCC(=O)N(CCC(C)C)c2c(N)n(Cc3ccccc3)c(=O)[nH]c2=O)c1 | x | 19% | 0 | 1% | 3% | 40µM*
COc1ccc(/C=C/C(=O)Nc2ccc3nc4n(c(=O)c3c2)CCCC4)cc1OC | 15% | -3% | 0 | 4% | -4% | -8%
Cc1ccc(C2=N/C(=C\N3CCCCC3)C(=O)O2)cc1 | 50µM* | -16% | 0 | -2% | 1% | -32%[59 µM]
COc1ccc(CCNC(=O)c2cnc3sc(N4CCOCC4)nn3c2=O)cc1OC | x | 13% | x | x | x | -2%[59 µM]
CCOc1cc(C(=O)N2CC(=O)Nc3ccc(F)cc3C2c2ccccc2)cc(OCC)c1OCC (stereo unspecified) | x | -1% | x | x | x | 10%[59 µM]
COc1cc(C(=O)N(Cc2ccc(N(C)C)cc2)CC2CCCO2)cc(OC)c1OC (stereo unspecified) | x | 4% | x | x | x | u
COc1ccc(CCNC(=O)c2cnc3sc(N4CCOCC4)nn3c2=O)cc1 | x | -4% | x | x | x | -5%[59 µM]
CC(C)C(=O)Nc1ccc2nc(SCCOc3ccccc3)sc2c1 | x | 5% | x | x | x | 5%[59 µM]
SMILES | Sfp inh | VDR inhibitor | CCT chaperon mod | PLK1 PBD block | MmCpn inh | G9a block
O=C(CN1C(=O)CSc2ccccc21)Nc1ccc2c(c1)OCCO2 | -7% | -10% | 2 | 27µM* | u | u
CNC(=S)NNS(=O)(=O)c1ccc(OC)cc1OC | 25µM* | -2% | 1 | -4% | 1% | -5%
COC(=O)c1[nH]c2cccc(OC)c2c1NC(=O)CCN1CCN(c2cccc(Cl)c2)CC1 | -2% | x | x | x | -1% | 50µM*
Cc1c(CCOC(=O)c2cc([N+](=O)[O-])cc([N+](=O)[O-])c2)sc[n+]1CC(=O)c1ccc(Br)cc1 | u | -5% | 0 | -17% | 1% | 2.5µM*
CCCCc1ccc(-n2nc3cc(Cl)c(NC(=O)c4ccc(OC)cc4)cc3n2)cc1 | x | 1% | x | x | x | -3%[59 µM]
O=C(C1CCN(CC2CC=CCC2)CC1)N(CCc1ccccc1)Cc1ccccc1 (stereo unspecified) | -28% | -20% | -2 | 3% | 0% | 45µM*
Cc1cc2nc(-c3cccnc3SCC(=O)NCc3ccco3)[nH]c2cc1C | 40µM* | -8% | -2 | -12% | -10% | 10µM*
Cc1ccccc1N1CC(C(=O)Nc2ccc(S(=O)(=O)N3CCCCC3)cc2)CC1=O (stereo unspecified) | -12% | -17% | -2 | 17% | 3% | 71µM*
O=S(=O)(c1ccc(Br)cc1)c1nc(-c2cccs2)oc1SCc1ccc(F)cc1 | x | -2% | x | x | x | -28%[59 µM]
Cc1ccc(C)c(NC(=O)CN(C)C(C)C(=O)N2CC(C)CC(C)C2)c1 (stereo unspecified) | x | 12% | 2 | 3% | -4% | 56µM*
C=CCn1c(-c2ccccc2)n[nH]c1=S | 5µM* | -10% | -5 | 8.4µM* | -5% | 61%[59 µM]
COc1ccc(NC(=O)C2CCCN(S(=O)(=O)c3ccc4c(c3)CCCC(=O)N4)C2)c(OC)c1 (stereo unspecified) | x | 6% | x | x | x | -5%[59 µM]
COC(=O)c1cc2oc3ccccc3c2n1Cc1nc(-c2ccc(Cl)cc2)oc1C | x | -4% | x | x | x | 1%[59 µM]
Cc1cccc(NC(=O)CSc2c(C)cnc3c2c(=O)n(C)c(=O)n3C)c1C | x | 17% | x | x | x | 10%[59 µM]
O=C(C1CCN(S(=O)(=O)N2CCOCC2)CC1)N1CCN(Cc2ccc3c(c2)OCO3)CC1 | 17% | 2% | -2 | -11% | 1% | -32%
O=C(CC12CC3CC(CC(C3)C1)C2)NC(=S)N1CCCCC1 | -26% | -9% | -1 | -22% | 1% | 11µM*

Bioassay records deposited in PubChem by National Center for Advancing Translational Sciences (NCATS).
